# About 5,800 (36%) of roughly 16,000 compounds were called active. About 23% were inconclusive and are not listed. The list shows a part of the results. Unmarked numbers belong to inactive results. The call rests on the fitted dose curve; in most records, active means well fitted curve in the direction sought with a large enough effect; inconclusive means small, poorly fitted or top-dose-only effect, or effect the other way; inactive means no such curve, though single readings can be large or run the other way.
# Target: Cytochrome P450 2C19 (Homo sapiens) (UniProt P33261)
# Assay: Cytochrome panel assay with activity outcomes
# Settings: recombinant CYP, pro-luciferin dealkylation, luminescence, p450-cyp2c19; series mostly up to 57.1 µM; activity, negative = inhibition: at the top concentration
# On the % scale 0 is the no-effect control and ±100 the full control effect.
# Chain of Cytochrome P450 2C19 (Homo sapiens) (P33261 whole entry, looked up): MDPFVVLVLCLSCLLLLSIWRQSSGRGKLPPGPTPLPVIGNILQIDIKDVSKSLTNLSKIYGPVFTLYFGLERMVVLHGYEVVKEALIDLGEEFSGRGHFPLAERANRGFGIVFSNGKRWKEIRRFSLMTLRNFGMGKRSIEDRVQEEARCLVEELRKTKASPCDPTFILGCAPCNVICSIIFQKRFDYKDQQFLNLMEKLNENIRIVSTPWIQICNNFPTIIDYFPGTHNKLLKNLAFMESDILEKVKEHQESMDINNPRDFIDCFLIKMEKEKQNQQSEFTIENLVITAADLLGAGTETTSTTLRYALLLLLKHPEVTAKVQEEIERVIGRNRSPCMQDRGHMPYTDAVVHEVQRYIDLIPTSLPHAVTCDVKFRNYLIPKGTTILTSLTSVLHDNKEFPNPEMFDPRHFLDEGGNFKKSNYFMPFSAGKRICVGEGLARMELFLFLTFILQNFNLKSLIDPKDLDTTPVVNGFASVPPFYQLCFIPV
Compound,AC50,"activity, negative = inhibition"
O=C(CSc1nc2ccccc2s1)c1sc2sc3ccccc3[n+]2c1O,–,-17.6% [at 11.4 µM]
CCC(CC)c1nnc(NC(=O)COc2ccc3c(C)cc(=O)oc3c2)s1,–,-12.9%
COc1ccc(NC(=O)COC(=O)c2c(-c3ccccc3)noc2C)cc1,8.91 µM (active),–
COC(=O)c1cc(C(=O)c2cccc(Cl)c2Cl)cn1C,1.26 µM (active),–
CCC(CC)C(=O)c1c[nH]c(C(=O)NCCCN2CCOCC2)c1,–,17.8%
O=C(O)C[C@H](Cc1ccc2c(c1)OCO2)C(=O)O,–,-29% [at 11.4 µM]
Cc1ccc2c(c1)C1(SCCS1)C(=O)N2,25.1 µM (active),–
N#CCCn1c(=O)c(-c2ccc(F)cc2)nc2cnc(N3CCOCC3)nc21,–,-26%
CCN(CC)CCC(=O)Nc1ccc2c(c1)N(C(=O)CN(CC)CC)c1ccccc1CC2,–,-22.9%
CCN(c1ccccc1)c1cc(NC)[n+](C)c(C)n1,–,-3.33%
CCOC(=O)c1cnn(-c2nc(-c3cccc(F)c3)cs2)c1C(F)(F)F,2.82 µM (active),–
C1=C(CN2CCOCC2)COc2c1cccc2OC[C@@H]1CNCCO1,–,-40.5%
COc1ccc2c(c1)c(=O)oc1c(C)c(OCC(=O)N3CCc4ccccc4C3)ccc12,0.398 µM (active),–
COc1cc(C)nc(N2CCCC(C(=O)Nc3cc(Cl)ccc3OC)C2)n1 (configuration not stated),0.126 µM (active),–
CCNc1ncc2nc(-c3ccccc3)c(=O)n(CCc3ccccc3)c2n1,1 µM (active),–
COc1ccc(C(=O)N2CCC[C@@]3(CCN(CC(C)C)C3)C2)cc1,–,6.79%
N#CCSc1ncnc2c1cnn2CCO,–,-21.2%
C[C@@]12CCC(=O)C=C1CC[C@H]1[C@@H]2[C@@H](O)C[C@]2(C)[C@@H]1CC[C@@]2(O)C(=O)COC(=O)C1CCCC1,–,-27.7% [at 11.4 µM]
CC(C)NC(=O)N1CCCC2(CCN(C(=O)c3ccco3)CC2)C1,–,-17.9%
N[C@@H](C(=O)O)c1ccc(P(=O)(O)O)cc1,15.8 µM (active),–
CN1CCN(CCCNC(=O)C2CCN(c3nnc(-n4cccc4)s3)CC2)CC1,–,-20.2%
CCCCNC(=O)[C@@H]1Cc2ccccc2N1C(=O)[C@H](N)CC,–,6.24%
CCOC(=O)c1nnn(-c2nonc2N)c1-c1ccc(C)cc1,1.58 µM (active),–
COc1ccc(C(=O)Nc2ccc(C(=O)OCC(=O)c3ccccc3)cc2)cc1,–,-13.4%
C[C@@]12C(=O)OC(=O)[C@@]1(C)[C@@H]1CC[C@@H]2O1,–,-37.1%

Compound,AC50,"activity, negative = inhibition"
c1ccc2cc(NCNc3ccc4ccccc4c3)ccc2c1,2.51 µM (active),–
COc1cccc(-c2ccc3ncnc(NC4CC4)c3c2)c1,1.26 µM (active),–
CC(=O)N(CC(O)CN(C(C)=O)c1c(I)c(C(=O)NC[C@@H](O)CO)c(I)c(C(=O)NC[C@@H](O)CO)c1I)c1c(I)c(C(=O)NC[C@@H](O)CO)c(I)c(C(=O)NC[C@@H](O)CO)c1I,–,-17% [at 25.6 µM]
NC(=O)NC(=O)CSc1nnc(-c2ccco2)n1Cc1ccccc1,–,-15.5%
CS(=O)(=O)N1CCC2(CC1)CN(Cc1nccs1)C2,–,-13.6%
COc1ccccc1N1CCN(CCN2C(=O)c3ccccc3C(C)(C)C2=O)CC1,–,-24%
CC(C)=CCC/C(C)=C/CO/N=C1/C[C@@H](O)[C@@H](O)[C@@H]2[C@@H]3C(=O)N(Cc4ccc5c(c4)OCO5)C(=O)[C@H]3CC[C@@H]12,–,17.2% [at 11.4 µM]
CN1CCN(c2ncncc2-c2ccccc2Cl)CC1,–,-30.3%
Cn1cccc1/C=N/NC(=O)c1sc2ccccc2c1Cl,7.94 µM (active),–
CN(C)c1ncc2nc(-c3cc(F)cc(F)c3)c(=O)n(CCC#N)c2n1,–,13.1%
O=C(OC1CCN(c2ncc(C(F)(F)F)cc2Cl)CC1)c1ccccc1,11.2 µM (active),–
O=c1c(-c2ccc(Cl)cc2)nc2cnc(N3CCOCC3)nc2n1CCc1ccccc1,–,-18.1%
CCOC(=O)c1[nH]c2cc(OC)c(OC)cc2c1NC(=O)c1ccc2c(c1)OCO2,–,19.5%
O=C(c1ccc2c(c1)OCCO2)C1CCN(S(=O)(=O)c2ccccc2F)CC1,3.16 µM (active),–
CC(=O)Nc1ccc(S(=O)(=O)NCC2CCC(C(=O)NCCC(C)C)CC2)cc1 (configuration not stated),31.6 µM (active),–
Cc1noc(C)c1-c1ccc2ncnc(N(C)Cc3ccco3)c2c1,5.01 µM (active),–
O=c1[nH][nH]c(C(F)(F)F)c1C=Nc1ccccc1Cl,–,-12.3%
CC(C)C(=O)NCCc1nc2ccccc2n1CCCOc1ccc(Cl)cc1,2 µM (active),–
CN(C)CC(O)COc1cccc(OCC(O)CN(C)C)c1 (configuration not stated),–,-26.1%
Cc1ccc(CNCC(O)(c2ccc(F)cc2)c2ccc(F)cc2)cc1,11.2 µM (active),–
CCc1ccc2[nH]c(O)c(N=Nc3nc(-c4ccccc4)cs3)c2c1,15.8 µM (active),–
O=S(=O)(c1ccccc1)N1CCC2(CCN(Cc3ccncc3)CC2)CC1,–,-22.9%
Cc1noc(C)c1-c1nc(Nc2ccc(F)cc2)c2ccccc2n1,3.16 µM (active),–
Cc1cccc(/C=N\Nc2cn[nH]c(=O)c2Cl)c1,10 µM (active),–
NC(=Nc1ccccc1)NC(=O)c1nc(Cl)c(N)nc1N,–,-2.55%

Compound,AC50,"activity, negative = inhibition"
COC(=O)C/C=C\[C@@H](C)[C@@H](/C=N\O[C@@H](C)c1cn([C@H]2COC[C@H]2O)nn1)NS(=O)(=O)c1ccc(C)cc1,–,-9.22% [at 11.4 µM]
O=C(Nc1ccccc1)N1CCSc2cc(Cl)ccc21,0.794 µM (active),–
COc1ccc(C(=O)N2CCC3(CC2)CN(C(=O)NC(C)C)C3)cc1,–,9.55%
Cc1ccc(S(=O)(=O)NCCn2c(C)cc3ccccc32)cc1,1 µM (active),–
CCCCC1(C)OC(=O)C(=Cc2ccc(N(CC)CC)cc2)C(=O)O1 (configuration not stated),10 µM (active),–
O=c1c(Cl)c(N2CCN(S(=O)(=O)c3ccc(F)cc3)CC2)cnn1-c1cccc(Cl)c1,4.47 µM (active),–
N#C/C(=C\c1ccc(N2CCCC2)c([N+](=O)[O-])c1)c1nc2ccccc2[nH]1,1 µM (active),–
CC(C)=CCC/C(C)=C/CO/N=C1/C[C@@H](O)[C@@H](O)[C@@H]2[C@H]3C(=O)N(c4ccc(F)cc4F)C(=O)[C@@H]3CC[C@H]12,–,-33.8% [at 11.4 µM]
COC(=O)[C@@H]1CC[C@H](C)[C@@H](c2ccc(C)cc2)N1C(=O)c1ccc(/C=N\OC[C@@H]2O[C@H](c3ccccc3)C=C[C@@H]2Oc2ccc(OC)cc2)cc1,0.0501 µM (active),–
CCOc1ccc(-n2c(SCC(=O)Nc3ccc(OC)cc3)nc3c(c2=O)SCC3)cc1,7.08 µM (active),–
Cn1c(=O)c(-c2ccc(Cl)cc2)nc2cnc(Oc3cccc(Cl)c3)nc21,–,9.78%
OC[C@H](S)CS,–,-35.3% [at 11.4 µM]
COC(=O)C/C=C\[C@@H](C)[C@@H](/C=N\OC[C@@H]1O[C@H](c2ccccc2)C=C[C@@H]1Oc1ccc(OC)cc1)NS(=O)(=O)c1ccc(C)cc1,0.398 µM (active),–
COc1cccc([C@@H]2Oc3ccc(OC)cc3C(=O)[C@H]2O)c1,1 µM (active),–
Nc1ccc(S(=O)(=O)NCc2nccs2)cc1,0.0794 µM (active),–
COc1ccc(-c2nc3cnc(N(C)C)nc3n(C[C@H]3CCCO3)c2=O)cc1,–,36.9%
CCOc1ccc(-n2c(SCC(=O)Nc3ccccc3C)n[nH]c2=O)cc1,5.62 µM (active),–
O=C(COc1ccc(Cl)cc1)NCCC1=CCCCC1,3.98 µM (active),–
Cc1ccc2nc(NC(=O)COC(=O)c3ccc(Br)o3)sc2c1,8.91 µM (active),–
CCN1C(=O)[C@H]2[C@H]3[C@H](O)[C@H](O)C/C(=N/O[C@@H]4O[C@H](COC(C)=O)[C@@H](OC(C)=O)[C@H](OC(C)=O)[C@H]4OC(C)=O)[C@@H]3CC[C@@H]2C1=O,–,34.2% [at 11.4 µM]
N[C@@H](CO)C(=O)O,inactive,–
CN1CCc2c(c3ccccc3n2C)C1,–,1.73%
NC(=O)C1(N2CCCCC2)CCN(C(=O)c2ccc(-n3cnnn3)cc2)CC1,–,-7.9%
Cc1cc(C)cc(Oc2nn[nH]n2)c1,–,-23%
C=C(C)[C@@H]1CC=C(C(=O)O)CC1,–,-12.9%

Compound,AC50,"activity, negative = inhibition"
COc1ccc(C(=O)NCc2ccc(-c3nc4ccccc4s3)cc2)cc1,7.94 µM (active),–
COc1ncc2nc(-c3ccc(Cl)cc3)c(=O)n(C[C@H]3CCCO3)c2n1,10 µM (active),–
CN(Cc1ccco1)c1ncncc1-c1ccc2c(c1)OCO2,0.126 µM (active),–
CNC(=O)[C@H]1O[C@H](n2cnc3c(NCc4cccc(I)c4)ncnc32)[C@@H](O)[C@@H]1O,–,11.7%
CCCCNC(=S)NNC(=O)CCn1nc(C)c(Br)c1C,11.2 µM (active),–
CCSc1nc2nc(C)cc(C)n2n1,–,-1.22%
CC(C)C(=O)NC(=S)Nc1ccccc1C(=O)Nc1ccccc1,15.8 µM (active),–
CN1CCC(=NNC(=O)CSCc2ccccc2)CC1,17.8 µM (active),–
CN1/C(=C\C(=O)COC(=O)Cn2nnc(-c3ccccc3)n2)C(C)(C)c2ccccc21,11.2 µM (active),–
c1ccc2c[n+](Cc3ccnc4ccccc34)ccc2c1,–,10.8% [at 11.4 µM]
CCC(=O)N1CCc2cc(S(=O)(=O)NC(C(=O)NCc3ccc(F)cc3)C(C)C)ccc21 (configuration not stated),–,-14.1%
COc1cccc(Nc2ncc3nc(CCc4ccccc4)c(=O)n(CCC#N)c3n2)c1,–,10.6%
BrC(c1cccc2ccccc12)c1cccc2ccccc12,1.26 µM (active),–
COc1ccc(NC(=O)N2CCC3(CC2)CCN(C(=O)c2cccc(F)c2)CC3)cc1,–,7.83%
Cc1ccc(/C=N/NC(=O)CSc2nc3nc(C)cc(C)n3n2)cc1,–,-39.3%
CCC(C(=O)N1CCOCC1)n1c(C(=O)OC)cc2occc21 (configuration not stated),5.01 µM (active),–
COC(=O)c1cc(C#N)c(Oc2ccc(OC)cc2)nc1C,17.8 µM (active),–
CCn1c(SCc2ccc(Cl)cc2Cl)nc2nc3c(cc2c1=O)CCCC3,3.98 µM (active),–
COc1ccc(S(=O)(=O)N2CCCN(CC(=O)Nc3ccc(OC)c(Cl)c3)CC2)cc1,0.0631 µM (active),–
COCC(=O)N1CCC2(CCCN(Cc3ccccc3OC)C2)CC1,–,20.3%
Nc1ncnc2nc(N3CCN(CCO)CC3)[nH]c12,–,-15.5% [at 11.4 µM]
CC[C@H]1C2=C3C(CC[C@H]4C(OCc5ccc(F)cc5C(F)(F)F)OC[C@](C)([C@@H]34)N(C(=O)OC(C)(C)C)C2)C(COC)C1COC (some centres not stated),–,8.33%
